The supplement of paper PMC10338343
± gives the standard deviation.

These sequences were tested on EfPiwi piRISC loaded with L1MC piRNA (26 nt) (assay: pre-steady-state target cleavage rate (min^-1); auxiliary factor: 500 nM Ephydatia muelleri Gtsf1; guide: L1MC piRNA 5'p-UAACUAAAUACUAUGCAAGCUGUAGG; MIWI and MILI are mouse PIWI proteins and EfPiwi is from a freshwater sponge; tags in brackets are library labels; higher = faster piRNA-guided slicing of the target).
Method in brief: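 The method was Cleave-'n-Seq, in which uncleaved targets from a transcribed, DNA-blocked target RNA library were sequenced after exposure to active affinity-purified piRISC carrying one synthetic guide, with or without GTSF1 partner protein. Reactions contained 0.1 nM library, 1 nM piRISC and, where present, 500 nM GTSF1 in HEPES–potassium acetate buffer at 33 °C for 0–8 or 0–960 min. Reads were normalised to depth and to weakly complementary targets, three trials were pooled, and k3 was capped at 0.0001 min^-1. The pre-steady-state cleavage rate came from a burst-and-steady-state fit.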

Sequence	pre-steady-state target cleavage rate
UCCUGGAUGUCGAACGAUAGUCAUUUAGUUA	< 0.0001
UCCUGCUACACCUUGCAUUGUAUUUAGUUA	0.00323 ± 0.0025
UCCUCCUACAGCUUCCAUAGUAUUUACAAA	0.00265 ± 0.0026
UCCUGGAUGUCGAACGUAUGUAUUUAGAUUA	< 0.0001
UCCUGGAUGAGCUUGCAUACUAUUUAGAAA	0.00478 ± 0.0029
UCCUGCUACAGCUAGCAUUGUAUUUAGUUA	0.00762 ± 0.0028
UCCUGGAUGUCGAAGGAUAGUUUUUAGUUA	< 0.0001
UCCUGGUAGAGCUUGCAAAGUAUUUAGUUA	0.0322 ± 0.0099
UCCUCCUACUCGUUGCAUAGUAUUUAGUAA	0.00477 ± 0.0029
UCCUGGAUGAGCUUGCGAUAGUAUUUAGUUA	0.00307 ± 0.0022
UCCUCCUACAGCUUCCAUAGUAUUUAGAUA	0.00393 ± 0.0021
UCCUGGUACAGGUUGCAUAGUAUUAAGUUA	0.00485 ± 0.0027
UCCUGCUACCAGCUUGCAUAGUAUUUAGUUA	0.0199 ± 0.0059
UCCUGGAUGUCGUUGGUAAGUAUUUAGUUA	< 0.0001
UCCUGCUACACGAUGCAUAGUAUUUAGUUA	0.00905 ± 0.0024
UCCUGGAACAGCUUGCAUAGUAUAUAGUUA	0.00501 ± 0.0025
UCCUGGUACAGCUUGCAUAGUAUAUUCAAA	0.00341 ± 0.0028
UCCUCCUACAGCUUGCGAUAGUAUUUAGUUA	0.00839 ± 0.0023
UCCUGGAUGAGCUUGCAUACUAUUUAGAUA	0.00231 ± 0.0021
UCCUGGUACAGCUUCCAUAGUAUUUAGAUA	0.00221 ± 0.0016

Sequence	pre-steady-state target cleavage rate
UCCUGGAUGUCGAACCAUAGCUAUUUAGUUA	< 0.0001
UCCUGCUACAGCUUCCAUAGUAUUUAGAAA	0.00349 ± 0.0019
UCCUGGAACAGCUUGCCUAGUAUUUAGUUA	0.0399 ± 0.013
UCCUGGAUCAGCUUUGCAUAGUAUUUAGUUA	0.103 ± 0.023
UCCUGGAACUGCUUGGAUAGUAUUUAGUUA	0.0527 ± 0.014
UCCUGGUACAGCUUGGAUAGUAUUUAGAAA	0.00277 ± 0.0022
UCCUGGAUGUCGAACGUCAGUAUUUAGUUA	< 0.0001
UCCUGCUACAGGAAGCAUAGUAUUUAGUAA	0.00302 ± 0.0027
UCCUGGUACAGUUUGCAUAGUAUUUAGUUA	0.00421 ± 0.0025
UCCUGCUACAGCUUGGAUAGUAUUAAGUUA	0.0066 ± 0.0018
UCCUGCAACAGCUUGCAUAGUUUUUAGUUA	0.00727 ± 0.0019
UCCUGGUACACUUGCAUAGUAUUUAGUUA	0.00407 ± 0.0024
UCCUGGAACAGCAAGCAUAGUAUUUAGUUA	0.00853 ± 0.0027
UCCUCCUACAGCUUGCAUAGUAUAUAGAUA	0.0051 ± 0.0025
UCCUCCUACAGCUUGCAUAGUAUUAAGAAA	0.0051 ± 0.0031
UCCUGGUACAGCUUGCGAUAGUAUUUAGUUA	0.00543 ± 0.0019
UCCUCCUUCAGCUUGCAAAGUAUUUAGUUA	0.0828 ± 0.021
UCCUGGAUGACUUGCAUAGUAUUUAGUUA	0.0058 ± 0.0023
UCCUGGUACAGCUUGCGUAGUAUUUAGUUA	0.0273 ± 0.0095
UCCUGGAUGUCGAACGUAUCAAUAUAGUUA	< 0.0001
